G9a block = G9a (human) methyltransferase inhibition | Q96KQ7 | G9a H3K9 monomethylation, AlphaScreen, 2 h | Potency, µM (series often up to 102 µM), for inactives: at the top dose activity, negative = inhibition, usual class: inhibitors | hit rate 8.8% among 350,000 | AID 504332; note: % is set by controls: 0 for no effect and ±100 for the full control effect; nearly all actives have a fitted effect of over 75% in size
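Compounds were preincubated with 20 nM G9a for 15 min, after which biotinylated H3K9 peptide (500 nM) and SAM (20 uM) started a 2 h room-temperature reaction. Monomethylated product was quantified by antibody-based AlphaScreen chemiluminescence.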
PLK1 PBD inh = inhibitors of human PLK1 polo-box domain binding; P53350; Plk1 PBD binding of FITC phosphopeptide, fluorescence polarization; Potency, µM, inactives show max response, negative = inhibition, hits mostly inhibitors; hit rate 2.8% among 360,000; note: series mostly up to about 57 µM; % is set by controls: 0 for no effect and ±100 for the full control effect; nearly all actives have a fitted effect of over 65% in size
Sfp inh = blocks B. subtilis Sfp PPTase activity. Q9F4F7. Biochemical Sfp PPTase activity, qHTS. Potency, µM, for the others: largest response in the series, negative = inhibition, most hits filed as inhibitors. hit rate 3.5% among 310,000;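 note: the enzyme is Sfp with the accession as filed and its product quenches rhodamine fluorescence; 0% = enzyme reaction without inhibitor and -100% = no enzyme wells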
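After 15 min at room temperature with compound, 15 nM Sfp received 5 uM rhodamine-CoA plus 12.5 uM BHQ-2-ybbR (50 mM Hepes pH 7.6, 10 mM MgCl2). Rate came from the fluorescence difference over 30 min, ex 525/em 598 nm.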
BAZ2B block = BAZ2B (human) inhibition; AlphaScreen BAZ2B-H3K14Ac peptide displacement; Potency, µM (top dose mostly 114 µM), inactives show at the highest dose activity change, negative = inhibition, actives largely listed as inhibitors; hit rate 4.4% among 360,000; note: % is set by controls: 0 for no effect and ±100 for the full control effect; nearly all actives have a fitted effect of over 60% in size
Target sequence (Q9UIF8 whole entry, looked up): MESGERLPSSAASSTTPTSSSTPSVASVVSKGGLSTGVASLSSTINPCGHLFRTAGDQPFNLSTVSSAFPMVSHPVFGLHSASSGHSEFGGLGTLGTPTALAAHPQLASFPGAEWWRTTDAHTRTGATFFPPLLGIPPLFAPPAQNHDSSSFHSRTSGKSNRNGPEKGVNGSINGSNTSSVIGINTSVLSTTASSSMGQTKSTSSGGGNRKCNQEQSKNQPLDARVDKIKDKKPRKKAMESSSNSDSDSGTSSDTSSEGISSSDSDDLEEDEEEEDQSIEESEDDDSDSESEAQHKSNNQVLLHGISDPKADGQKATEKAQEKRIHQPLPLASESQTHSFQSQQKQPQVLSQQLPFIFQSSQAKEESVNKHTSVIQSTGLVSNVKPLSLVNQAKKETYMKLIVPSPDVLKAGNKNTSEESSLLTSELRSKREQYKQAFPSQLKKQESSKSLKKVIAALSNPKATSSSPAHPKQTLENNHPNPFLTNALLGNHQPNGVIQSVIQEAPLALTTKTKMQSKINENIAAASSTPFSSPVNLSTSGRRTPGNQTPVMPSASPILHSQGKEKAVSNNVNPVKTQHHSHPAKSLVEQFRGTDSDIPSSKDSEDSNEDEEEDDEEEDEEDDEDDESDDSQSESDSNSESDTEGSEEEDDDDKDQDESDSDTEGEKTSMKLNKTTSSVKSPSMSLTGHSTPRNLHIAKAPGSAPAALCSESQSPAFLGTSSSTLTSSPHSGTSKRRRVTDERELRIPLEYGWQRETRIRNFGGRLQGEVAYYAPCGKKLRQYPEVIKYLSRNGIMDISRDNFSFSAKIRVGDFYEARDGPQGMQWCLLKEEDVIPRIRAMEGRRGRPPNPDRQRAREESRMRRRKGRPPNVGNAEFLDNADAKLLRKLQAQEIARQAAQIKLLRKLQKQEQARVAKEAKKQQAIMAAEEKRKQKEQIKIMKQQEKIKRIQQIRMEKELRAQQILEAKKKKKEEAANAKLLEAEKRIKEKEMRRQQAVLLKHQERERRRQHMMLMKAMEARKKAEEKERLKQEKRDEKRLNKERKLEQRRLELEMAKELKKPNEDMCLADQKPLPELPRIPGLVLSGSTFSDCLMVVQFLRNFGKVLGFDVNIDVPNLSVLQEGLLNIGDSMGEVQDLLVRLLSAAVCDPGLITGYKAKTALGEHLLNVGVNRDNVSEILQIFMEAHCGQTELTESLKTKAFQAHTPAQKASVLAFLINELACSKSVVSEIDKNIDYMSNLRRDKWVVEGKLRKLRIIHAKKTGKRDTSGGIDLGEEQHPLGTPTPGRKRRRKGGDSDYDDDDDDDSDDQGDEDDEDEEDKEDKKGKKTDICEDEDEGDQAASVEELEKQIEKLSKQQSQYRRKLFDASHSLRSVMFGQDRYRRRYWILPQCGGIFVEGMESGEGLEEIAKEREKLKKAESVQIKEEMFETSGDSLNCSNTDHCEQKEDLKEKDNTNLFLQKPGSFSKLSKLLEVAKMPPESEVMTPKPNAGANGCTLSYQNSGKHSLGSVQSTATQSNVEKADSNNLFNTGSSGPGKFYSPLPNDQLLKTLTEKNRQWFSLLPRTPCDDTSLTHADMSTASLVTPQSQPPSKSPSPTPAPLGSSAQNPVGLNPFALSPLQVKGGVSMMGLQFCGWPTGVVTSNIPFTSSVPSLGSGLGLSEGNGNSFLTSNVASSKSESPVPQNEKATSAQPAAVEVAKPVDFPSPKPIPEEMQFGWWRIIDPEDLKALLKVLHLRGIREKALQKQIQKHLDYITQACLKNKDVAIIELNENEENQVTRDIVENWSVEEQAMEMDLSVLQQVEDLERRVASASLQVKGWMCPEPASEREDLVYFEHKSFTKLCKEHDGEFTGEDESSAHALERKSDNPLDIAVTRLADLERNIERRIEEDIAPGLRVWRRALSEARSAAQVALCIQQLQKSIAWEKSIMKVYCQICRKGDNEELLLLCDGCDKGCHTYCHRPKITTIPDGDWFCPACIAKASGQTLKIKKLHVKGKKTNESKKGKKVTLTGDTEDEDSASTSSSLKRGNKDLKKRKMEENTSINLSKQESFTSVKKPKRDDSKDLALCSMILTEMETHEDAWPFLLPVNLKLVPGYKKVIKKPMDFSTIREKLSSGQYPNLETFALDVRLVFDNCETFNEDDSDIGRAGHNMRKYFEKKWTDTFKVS
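In this displacement format the biotinylated H3(5-23) peptide acetylated at Lys14 serves as ligand at 50 nM, with BAZ2B at 50 nM in PBS pH 7.4 containing 0.01% Tween-20. Donor and acceptor beads are 10 ug/mL final.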
HP1b chromo inh = blocks HP1-beta chromodomain binding to methylated histone tails | AID 540317 | P83916 | hit rate 0.56% among 390,000 | Potency, µM (top dose mostly 114 µM), inactives show at the highest dose activity change, negative = inhibition, hits mostly inhibitors | AlphaScreen HP1-beta / biotin-H3K9me3 peptide binding; note: nearly all actives have a fitted effect of over 70% in size
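AlphaScreen: HP1-beta (50 nM) preformed 30 min with biotin-H3(1-18)K9me3 peptide (50 nM) in PBS pH 7.4, 0.01% Tween-20. Compound added for 30 min at RT, then streptavidin donor/nickel chelate acceptor beads (10 ug/mL) for 30 min.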
JMJD2A Tudor inh = blocks the human JMJD2A Tudor domain | AlphaScreen JMJD2A-Tudor / H3K4me3 peptide binding | Potency, µM (top dose mostly 114 µM), for the others: top-dose activity change, negative = inhibition, actives largely listed as inhibitors | O75164 | hit rate 4.4% among 390,000; note: % is set by controls: 0 for no effect and ±100 for the full control effect; nearly all actives have a fitted effect of over 50% in size
Numbers without * were called inactive; ? = inconclusive; . = no result shown; [ ] = remark or other dose. Sampled rows, rich in hits. Any-hit rate of the full collection: about 12%. Calls come from the whole dose curve; as a rule, active = well fitted curve in the direction sought with a large enough effect; inconclusive = small, poorly fitted or top-dose-only effect, or another doubt; inactive = no such curve, though single readings can be large; an effect the other way counts as inactive or inconclusive. Potency is the fitted concentration of half-maximal effect.

SMILES | G9a block | PLK1 PBD inh | Sfp inh | BAZ2B block | HP1b chromo inh | JMJD2A Tudor inh
CC(=O)c1ccc2cccc3c2c1N=CN3C | 45µM* | -22% | ? | -22% | 21% | -13%
CC1=NN(c2nc3ccccc3[nH]2)C(=O)/C1=C/N(C)C | 34%[59 µM] | -2% | 18% | 22µM* | 48% | 56µM*
Cc1cccc(C(=O)Nc2scc(-c3ccc(Br)cc3)c2C(=O)O)c1 | . | 30µM* | . | . | 1% | ?
CC(C)(C)OC(=O)NCCc1onc(-c2cccc([N+](=O)[O-])c2)c1C(=O)O | . | -3% | . | . | . | .
COc1ccc(C2CC(=O)c3c(C)nc(N4CCN(Cc5ccccc5)CC4)nc3C2)cc1OC (stereo not given) | 35µM* | -7% | -20% | ? | -14% | ?
Cc1cnc(C(=O)OCC(=O)c2cccc3ccccc23)cn1 | 45µM* | -6% | . | -4% | 20% | -16%
CCN1C(=O)c2ccccc2S(=O)(=O)c2ccc(C(=O)NCc3ccc(C)cc3)cc21 | -1%[59 µM] | . | . | -9% | 22% | -24%
O=C(NCc1ccc(F)cc1)c1cc(C2CCCN(C(=O)c3ccccn3)C2)on1 (stereo not given) | . | -2% | . | . | . | .
CCOc1ccc(NC(=O)CN2C(=O)c3ccccc3Sc3ccc(C(=O)OC)cc32)cc1 | 7%[59 µM] | . | . | 3% | 25%[57 µM] | -3%
COc1cccc(CN2CCNC(=O)C2CC(=O)NCCc2ccccn2)c1 (stereo not given) | ? | -7% | -17% | -5% | 33% | -6%
O=C(CN1C(=O)COc2ccc(Cl)cc21)Nc1nccs1 | 27%[12.7 µM] | -6% | . | -1% | 15% | -1%
CC(C)OC(=O)CC(=O)CSc1nc2c(cc1C#N)CCC2 | 45µM* | -4% | -21% | -17% | 55% | 2%
COc1cccc(OCC(O)CN2CCN(C(c3ccccc3)c3ccccc3)CC2)c1 (stereo not given) | . | 3% | . | . | 0% | -35%
CC(=O)Nc1ccc(NC(=O)CSc2nc(=O)n(Cc3cccnc3)c3c2CCC3)cc1 | . | 1% | . | . | 21% | -21%
CC1=CC(C)(C)Nc2ccc(OC(=O)CCN3C(=O)c4ccccc4C3=O)cc21 | 20µM* | -6% | 13% | 35µM* | ? | -19%
Cc1cc(C)nc(NNC2=CC(=[N+]3CCCC3)CCC2)n1 | ? | -21% | -98% | -8% | ? | 3.2µM*
COCc1cc(C)nc(N2CCN(Cc3ccccc3)CC2)c1C#N | 50µM* | 1% | -3% | 34% | 23% | 7%
Cc1ccc(/C=N/N2CCN(Cc3ccc(C)cc3)CC2)cc1 | ? | -7% | 4% | 35µM* | -4% | ?
CC(=O)c1cccc(NC(=O)CSc2nnc(-c3ccncc3)o2)c1 | 17%[12.7 µM] | 4% | . | -2% | 22% | 8%
COc1cc(C(=O)O/N=C2/C=C(C)C(=O)C=C2C)cc(OC)c1OC | -11%[59 µM] | ? | 6% | -9% | 61% | -13%
O=S(=O)(c1ccc(F)c(F)c1)N1CCN(c2ccccn2)CC1 | -4% | -1% | 0% | -6% | 37% | -13%
CCOC(=O)c1cnn(C)c1NC(=O)c1ccc([N+](=O)[O-])cc1 | -8% | 1% | 16% | 3% | 15% | -9%
CCCCN(CC)Cc1ccc(CNS(=O)(=O)c2cc3c(cc2Cl)NC(=O)CO3)o1 | 4%[59 µM] | . | . | -2% | 13%[57 µM] | -12%
O=C(Nc1ccc(S(=O)(=O)N2CCOCC2)cc1)c1ccc(Cl)c([N+](=O)[O-])c1 | . | 27µM* | . | . | -9% | ?
CC(=O)Nc1ccc2c(c1)nc(CN1CCCC1)n2C | 18µM* | -4% | -13% | -5% | 34% | -1%

Compound activity: PubChem BioAssay, National Center for Advancing Translational Sciences (NCATS)
